The text below walks through data of PubChem BioAssay (Tox21).

The structures appear in SMILES notation. Inconclusive results are not listed. The source made the active and inactive calls. Unless noted, the call rests on the fitted dose curve; in most records, active means well fitted curve in the direction sought with a large enough effect in the repeat runs; inconclusive means weak or mixed curves; inactive means no such curve, though single readings can be large; an effect the other way counts as inactive or inconclusive.

The nature of assay [1]: qHTS assay to identify aromatase inhibitors - cell viability counter screen (AID 743084).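 Further: cells stimulated with testosterone during compound exposure; nearly all actives have a fitted effect of over 55% in size.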
Assay [2] addresses Aryl hydrocarbon receptor (Homo sapiens) (UniProt P35869). Kind of assay: qHTS assay to identify small molecule that activate the aryl hydrocarbon receptor (AhR) signaling pathway (AID 743085). Further: nearly all actives have a fitted effect of over 15% in size. Further: potency means the concentration at half of the fitted maximal effect.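 On activation: HG2L7.5c1 human HepG2 liver cells with stably integrated DRE-driven firefly reporter; series mostly up to about 70 µM.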 The procedure, abridged: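 Compounds were tested in HepG2 hepatocellular carcinoma cells harbouring a stably integrated luciferase gene under control of 20 DREs. Increased reporter signal after 24 h treatment at 37C was taken as AhR activation.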
On the technique in general: qHTS replaces the single test concentration by a dilution series.

A short description of assay [3]: qHTS assay to identify small molecule that activate the aryl hydrocarbon receptor (AhR) signaling pathway - cell viability counter screen (AID 743086).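 Further: HepG2 liver cells carrying the AhR DRE luciferase reporter; series mostly up to about 70 µM; nearly all actives have a fitted effect of over 45% in size.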 An outline of the steps: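 HepG2-AhR-luc (HG2L7.5c1) cells, 4000/well, were preincubated 5 h at 37C, exposed to compound in qHTS format for 24 hr at 37C, then given CellTiter-Fluor for 30 min; viability was read as fluorescence in the reporter wells.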

For assay [4], the target named is Peroxisome proliferator-activated receptor gamma (Homo sapiens) (UniProt P37231). Description: qHTS assay to identify small molecule agonists of the peroxisome proliferator-activated receptor gamma (PPARg) signaling pathway (AID 743094; active means well fitted activation curve with a large enough effect in the signal ratio in the repeat runs, not every such curve was filed as active; the % refers to the signal ratio). The procedure, abridged:
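Agonist activity was taken from a beta-lactamase reporter (FRET substrate, 1 h at room temperature) in HEK293H cells carrying a PPARg UAS-bla construct. Compounds in DMSO were incubated 17 h at 37C after a 5 h cell pre-incubation.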

Assay [5] shares this target. Description: qHTS assay to identify small molecule antagonists of the peroxisome proliferator-activated receptor gamma (PPARg) signaling pathway (AID 743191; calls by dose curve; further: series mostly up to about 63 µM; nearly all actives have a fitted effect of over 30% in size). The procedure, abridged: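 GeneBLAzer PPARg UAS-bla HEK293H cells carrying a UAS-driven beta-lactamase reporter were plated at 3000 cells/well, preincubated 5 h at 37C, then given compound for 17 h at 37C; LiveBLAzer B/G FRET substrate was read after 1 h at room temperature.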

Assay [6] in a line: qHTS assay to identify small molecule antagonists of the peroxisome proliferator-activated receptor gamma (PPARg) signaling pathway - cell viability counter screen (AID 743194). Further: nearly all actives have a fitted effect of over 55% in size. An outline of the steps:
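PPARg-UAS-bla HEK293H cells were plated, rested 5 h at 37 C, then treated with compounds plus rosiglitazone (50 nM final) for 17 h at 37 C; viability was then read by CellTiter-Glo luminescence after 30 min at room temperature.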

Assay [7] is described as follows: qHTS assay for small molecule agonists of the antioxidant response element (ARE) signaling pathway - cell viability counter screen (AID 743203; calls by dose curve; further: nearly all actives have a fitted effect of over 55% in size). The procedure, abridged: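 Viability counter screen: CellTiter-Glo luminescence, read after 30 min at room temperature, in ARE-bla HepG2 wells. Compound exposure lasted 16 h at 37C/5% CO2, following a 5 h pre-incubation of the cells after plating.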

The nature of assay [8]: qHTS assay for small molecule activators of the heat shock response signaling pathway - cell viability counter screen (AID 743209). Further: nearly all actives have a fitted effect of over 50% in size. An outline of the steps:
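Cytotoxicity counter screen run in the same wells as the heat-shock bla reporter assay: HeLa HSE-bla cells, 5 h compound exposure at 37 C, viability read by CellTiter-Glo luminescence.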

Assay [9] can be described thus: qHTS assay for small molecule activators of the heat shock response signaling pathway (AID 743210; active means well fitted activation curve with a large enough effect in the signal ratio in the repeat runs, with a control signal flat, not every such curve was filed as active; the % refers to the signal ratio; further: series mostly up to about 63 µM). An outline of the steps:
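Heat shock element–beta-lactamase HeLa reporter cells; qHTS with compounds for 5 h at 37 C; detection by FRET substrate fluorescence after 2.5 h at RT.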

Assay [10] can be described thus: qHTS assay to identify small molecule agonists of the peroxisome proliferator-activated receptor delta (PPARd) signaling pathway - cell viability counter screen (AID 743211). Further: nearly all actives have a fitted effect of over 55% in size. The procedure, abridged: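 Counter screen for cytotoxicity run in parallel with the PPARd reporter screen. Beta-lactamase reporter HEK293H cells exposed to compounds 17 h; ATP-based CellTiter-Glo luminescence quantified viability.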

Assay [11] deals with Peroxisome proliferator-activated receptor delta (Homo sapiens) (UniProt Q03181). Description: qHTS assay to identify small molecule agonists of the peroxisome proliferator-activated receptor delta (PPARd) signaling pathway (AID 743212; calls by dose curve). An outline of the steps:
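Beta-lactamase reporter read by fluorescence (LiveBLAzer B/G FRET, 2 h, room temperature). Test agents, in DMSO, incubated at 37 C with PPARd-bla HEK293H cells.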

The target is the same in assay [12]. Kind of assay: qHTS assay to identify small molecule antagonists of the peroxisome proliferator-activated receptor delta (PPARd) signaling pathway (AID 743215; active means well fitted inhibition curve with a large enough effect in the signal ratio in the repeat runs, not every such curve was filed as active; the % refers to the signal ratio;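 further: cells stimulated with agonist L165041 at 300 nM final during compound exposure; series mostly up to about 62 µM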). An outline of the steps:
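Agonist L165041 (300 nM final) added with compound to PPARd-bla HEK293H UAS-bla reporter cells; 17 h incubation at 37 C. Read-out: LiveBLAzer FRET substrate, 2 h at room temperature, fluorescence intensity.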

Assay [13] is described as follows: qHTS assay to identify small molecule agonists of the farnesoid-X-receptor (FXR) signaling pathway - cell viability counter screen (AID 743218). Further: nearly all actives have a fitted effect of over 45% in size. The procedure, abridged:
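Viability counter screen in the same wells: CellTiter-Glo luminescence, 30 min room-temperature incubation, measured after the beta-lactamase read. Cells were GeneBLAzer FXR-UAS-bla HEK 293T, compound-treated 16 h at 37C.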

Assay [14] can be described thus: qHTS assay to identify small molecule antagonists of the farnesoid-X-receptor (FXR) signaling pathway - cell viability counter screen (AID 743221; active means well fitted cell-killing curve with a large enough effect in the repeat runs, not every such curve was filed as active; further: nearly all actives have a fitted effect of over 50% in size). An outline of the steps:
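Multiplexed counter screen: viability of FXR-bla HEK 293T cells under agonist stimulation by chenodeoxycholic acid (50 uM, final) and test compound for 16 h at 37 C, measured by CellTiter-Glo luminescence in the reporter wells.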

Assay [15] is described as follows: qHTS assay to identify small molecule antagonists of the peroxisome proliferator-activated receptor delta (PPARd) signaling pathway - cell viability counter screen (AID 743213). Further: nearly all actives have a fitted effect of over 50% in size. The procedure, abridged:
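Same-well viability: cells pre-incubated 5 h, dosed with compound plus 300 nM L165041, kept 17 h at 37 C, FRET substrate 2 h RT, then CellTiter-Glo 30 min RT and luminescence.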

Assay [16] concerns the target Bile acid receptor (Homo sapiens) (UniProt Q96RI1). Description: qHTS assay to identify small molecule antagonists of the farnesoid-X-receptor (FXR) signaling pathway (AID 743217; active means well fitted inhibition curve with a large enough effect in the signal ratio in the repeat runs, not every such curve was filed as active; the % refers to the signal ratio). An outline of the steps:
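Antagonist mode: chenodeoxycholic acid at 50 uM final stimulates a UAS-driven beta-lactamase reporter in HEK 293T FXR-bla cells during 16 h, 37C compound exposure. Read-out is FRET substrate fluorescence after 2 h at room temperature.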

For assay [17] the target is unchanged. Kind of assay: qHTS assay to identify small molecule agonists of the farnesoid-X-receptor (FXR) signaling pathway (AID 743220; active means well fitted activation curve with a large enough effect in the signal ratio in the repeat runs, not every such curve was filed as active; the % refers to the signal ratio). An outline of the steps: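 FXR-UAS-bla HEK 293T cells carrying a UAS-driven beta-lactamase reporter were plated for 5 h at 37C/5% CO2, then exposed to DMSO-dissolved Tox21 10K compounds for 16 h at 37C. A LiveBLAzer B/G FRET substrate was loaded for 2 h at room temperature before fluorescence reading.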

In assay [18] the target is Vitamin D3 receptor (Homo sapiens) (UniProt P11473). Description: qHTS assay to identify small molecule antagonists of the vitamin D receptor (VDR) signaling pathway (AID 743223; active means well fitted inhibition curve with a large enough effect in the signal ratio in the repeat runs, not every such curve was filed as active; the % refers to the signal ratio). The procedure, abridged:
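Cells carrying a VDR-driven beta-lactamase reporter (VDR-bla) were co-treated with compound and 3 nM final 1alpha,25-dihydroxyvitamin D3 for 16 h at 37C; reporter activity was measured as FRET substrate fluorescence after 2 h at room temperature.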

Assay [19] in a line: qHTS assay for small molecule agonists of the antioxidant response element (ARE) signaling pathway (AID 743202; active means well fitted activation curve with a large enough effect in the signal ratio in the repeat runs, not every such curve was filed as active; the % refers to the signal ratio). The procedure, abridged: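 Following a 16 h, 37 C exposure of reporter HepG2 cells (ARE-driven beta-lactamase, 2,000 cells/well) to compounds, FRET substrate was applied for 2 h at room temperature and fluorescence intensity recorded.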
Assay [20] has as its target Vitamin D3 receptor (Homo sapiens) (UniProt P11473). Description: qHTS assay to identify small molecule agonists of the vitamin D receptor (VDR) signaling pathway (AID 743222; calls by dose curve). The procedure, abridged:
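Agonist mode, beta-lactamase reporter: fluorescence from LiveBLAzer B/G FRET substrate (2 h, room temperature) read after 16 h compound treatment at 37 C of VDR-bla cells, which were pre-incubated 4 h after seeding.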

Peroxisome proliferator-activated receptor gamma (Homo sapiens), sequence (P37231 whole entry, looked up): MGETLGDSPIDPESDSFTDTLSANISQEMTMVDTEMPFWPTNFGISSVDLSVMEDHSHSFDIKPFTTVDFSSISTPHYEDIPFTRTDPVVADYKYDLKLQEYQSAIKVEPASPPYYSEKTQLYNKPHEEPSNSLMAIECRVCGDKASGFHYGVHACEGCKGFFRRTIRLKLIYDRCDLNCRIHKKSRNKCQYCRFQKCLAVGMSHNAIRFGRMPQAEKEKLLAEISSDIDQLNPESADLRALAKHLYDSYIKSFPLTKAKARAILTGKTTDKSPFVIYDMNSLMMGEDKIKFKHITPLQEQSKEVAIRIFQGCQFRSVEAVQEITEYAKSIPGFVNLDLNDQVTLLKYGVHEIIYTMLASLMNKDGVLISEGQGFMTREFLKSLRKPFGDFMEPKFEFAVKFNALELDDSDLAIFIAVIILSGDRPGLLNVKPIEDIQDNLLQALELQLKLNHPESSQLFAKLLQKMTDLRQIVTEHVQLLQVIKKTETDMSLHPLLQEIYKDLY
Peroxisome proliferator-activated receptor delta (Homo sapiens), sequence (Q03181 whole entry, looked up): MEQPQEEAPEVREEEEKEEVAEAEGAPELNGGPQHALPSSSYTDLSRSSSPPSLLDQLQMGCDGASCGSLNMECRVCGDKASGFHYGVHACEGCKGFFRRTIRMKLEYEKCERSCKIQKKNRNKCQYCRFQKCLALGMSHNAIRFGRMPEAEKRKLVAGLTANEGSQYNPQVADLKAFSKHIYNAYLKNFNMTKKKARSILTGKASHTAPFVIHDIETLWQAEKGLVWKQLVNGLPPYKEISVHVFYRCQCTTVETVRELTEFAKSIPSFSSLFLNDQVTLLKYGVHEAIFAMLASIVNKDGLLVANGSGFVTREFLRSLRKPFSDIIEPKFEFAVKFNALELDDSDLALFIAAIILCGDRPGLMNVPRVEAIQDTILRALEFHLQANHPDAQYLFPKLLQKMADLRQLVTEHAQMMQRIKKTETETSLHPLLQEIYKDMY
Vitamin D3 receptor (Homo sapiens), sequence (P11473 whole entry, looked up): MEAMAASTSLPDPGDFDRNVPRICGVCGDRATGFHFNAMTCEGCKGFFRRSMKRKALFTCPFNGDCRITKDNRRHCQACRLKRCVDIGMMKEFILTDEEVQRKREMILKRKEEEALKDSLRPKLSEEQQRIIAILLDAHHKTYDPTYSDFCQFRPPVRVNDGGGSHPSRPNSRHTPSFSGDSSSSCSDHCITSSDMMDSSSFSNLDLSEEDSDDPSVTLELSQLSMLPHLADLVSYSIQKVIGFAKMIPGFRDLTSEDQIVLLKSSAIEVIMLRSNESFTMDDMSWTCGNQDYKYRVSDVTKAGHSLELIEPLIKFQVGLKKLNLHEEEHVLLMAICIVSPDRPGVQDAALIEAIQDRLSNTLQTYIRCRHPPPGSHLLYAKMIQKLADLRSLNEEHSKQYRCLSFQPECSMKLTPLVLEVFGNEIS
Aryl hydrocarbon receptor (Homo sapiens), sequence (P35869 whole entry, looked up): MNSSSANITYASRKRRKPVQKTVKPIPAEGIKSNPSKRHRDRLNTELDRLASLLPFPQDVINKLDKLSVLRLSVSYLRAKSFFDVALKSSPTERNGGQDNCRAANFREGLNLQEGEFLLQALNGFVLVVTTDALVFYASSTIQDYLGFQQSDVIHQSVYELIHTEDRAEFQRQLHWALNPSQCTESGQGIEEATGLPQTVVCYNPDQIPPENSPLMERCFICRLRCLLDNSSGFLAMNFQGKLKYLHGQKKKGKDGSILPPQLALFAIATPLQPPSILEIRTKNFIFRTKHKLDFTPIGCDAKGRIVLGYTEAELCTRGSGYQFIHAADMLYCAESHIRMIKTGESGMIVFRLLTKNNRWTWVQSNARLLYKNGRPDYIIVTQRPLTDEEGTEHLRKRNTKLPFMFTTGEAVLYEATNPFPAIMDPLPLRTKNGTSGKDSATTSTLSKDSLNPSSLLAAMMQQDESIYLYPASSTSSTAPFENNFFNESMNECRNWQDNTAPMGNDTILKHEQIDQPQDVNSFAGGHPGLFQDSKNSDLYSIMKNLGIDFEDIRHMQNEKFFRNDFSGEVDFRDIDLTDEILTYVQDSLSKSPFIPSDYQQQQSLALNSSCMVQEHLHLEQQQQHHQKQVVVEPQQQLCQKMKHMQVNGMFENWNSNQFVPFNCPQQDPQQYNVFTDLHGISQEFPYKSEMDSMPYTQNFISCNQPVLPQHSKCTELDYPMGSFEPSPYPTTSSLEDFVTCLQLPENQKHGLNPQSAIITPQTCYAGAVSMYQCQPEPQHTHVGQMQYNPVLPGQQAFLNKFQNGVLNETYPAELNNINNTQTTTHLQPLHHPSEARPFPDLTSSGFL
Bile acid receptor (Homo sapiens), sequence (Q96RI1 whole entry, looked up): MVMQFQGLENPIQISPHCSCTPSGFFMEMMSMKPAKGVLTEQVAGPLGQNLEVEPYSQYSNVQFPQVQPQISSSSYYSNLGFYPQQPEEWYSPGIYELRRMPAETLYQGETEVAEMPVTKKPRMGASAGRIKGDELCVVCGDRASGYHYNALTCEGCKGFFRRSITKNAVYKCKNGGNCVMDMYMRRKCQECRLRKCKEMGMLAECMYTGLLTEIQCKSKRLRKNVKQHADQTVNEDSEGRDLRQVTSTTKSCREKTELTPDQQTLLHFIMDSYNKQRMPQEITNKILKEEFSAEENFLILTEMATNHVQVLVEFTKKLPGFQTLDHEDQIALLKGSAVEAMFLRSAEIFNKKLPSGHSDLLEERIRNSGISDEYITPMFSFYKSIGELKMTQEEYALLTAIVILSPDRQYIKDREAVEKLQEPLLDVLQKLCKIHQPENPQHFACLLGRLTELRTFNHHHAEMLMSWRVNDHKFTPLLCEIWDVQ

Turning to `Cc1c(I)c(=O)n(-c2ccccc2)n1C`, the Potency result in [1], in assay [2], in assay [3], in assay [5] and in assay [13] was “inactive” in each case. Moreover, the molecule was classed as inactive in assay [4], in assay [6], in assay [7], in [8], in [9] and in [10]. The result in assay [11], in assay [12] and in [14] was inactive.

As for `CCCCCOC(=O)CCC`, the Potency entry in assay [1], in assay [2], in assay [3], in assay [5] and in [13] was “inactive” in each case. Moreover, the molecule was called inactive in [4], in assay [6], in assay [7], in assay [8], in assay [9] and in assay [10]. The molecule was classed as inactive in assay [11], in assay [15], in [12] and in [14].

Take `CC(CN)CC(C)(C)CCN` (stereo unspecified): the Potency entry in assay [1], in assay [2], in assay [3], in [5], in [16] and in [13] was “inactive” throughout. Moreover, the Potency entry in assay [17] was “inactive”. Further, the call in assay [4], in assay [6], in assay [7], in assay [8], in assay [9] and in assay [10] was inactive. In addition, the call in assay [11], in assay [12], in [14] and in [18] was inactive.

For `C=C(C)C(=O)OCCOP(=O)(O)OCCOC(=O)C(=C)C`, the Potency result in assay [1], in [2], in assay [3], in [5], in assay [19] and in [16] was “inactive” throughout. For the same molecule, the Potency entry in assay [13] and in assay [17] was “inactive” in each case. The molecule was called inactive in [4], in [6], in [7], in [9], in assay [10] and in assay [12]. The outcome in [14] and in assay [20] was inactive.

Take `CC(=O)N[C@@H](CCC(=O)O)C(=O)O`: the Potency entry in [1], in [2], in [3], in assay [5] and in [13] was “inactive” in each case. For the same molecule, the outcome in assay [4], in assay [6], in assay [7], in assay [8], in [9] and in [10] was inactive. Further, the molecule was called inactive in assay [15] and in [14].

For the molecule `O=S(=O)(O)c1cc(O)c2ccc(Nc3ccccc3)cc2c1`, the Potency entry in [1], in assay [2], in assay [3], in assay [5] and in assay [13] was “inactive” each time. In addition, the outcome in [4], in [6], in assay [7], in [8], in assay [9] and in assay [10] was inactive. The molecule was called inactive in assay [15], in [14], in [20] and in assay [18].

On to `O=C(NCCc1c[nH]c2ccccc12)c1cccnc1`, for which the Potency result in assay [1], in [3], in assay [5], in assay [16], in assay [13] and in assay [17] was “inactive” throughout. Further, the Potency in assay [2] was 13.3 µM (active). For the same molecule, the molecule was classed as inactive in [4], in [6], in assay [7], in assay [8], in [9] and in [10]. Further, the result in [15], in [14] and in [18] was inactive.
